Assay results reported in PubChem BioAssay (NCI).
Compounds without any hit were thinned out: in the full panel of roughly 83,000, 20% have a hit.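 Single-concentration screen, 48 h exposure, 96-well plates. Endpoint: percent growth. Below 10 = active.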 Unmarked numbers belong to inactive results. Calls of active or inactive are those of the source.

Experiments:
Assay in all cases: NCI-60 one-dose screen, 48 h (100 = growth as untreated, 0 = no growth, -100 = all killed)
[1] = tested on: NCI-H23 lung
[2] = tested on: NCI-H226 lung
[3] = tested on: NCI-H322M lung; details: 10 µM unless noted
[4] = tested on: HOP-62 NSCLC
[5] = tested on: NCI-H460 lung
[6] = tested on: HOP-92 NSCLC
[7] = tested on: NCI-H522 lung
[8] = tested on: A549/ATCC NSCLC
[9] = tested on: 786-0 renal
[10] = tested on: COLO 205 colon

CC(=O)/C=C/c1ccc(OCc2ccc(C(C)(C)C)cc2)cc1
growth ([1]; 10 µM): 52.5%
growth ([1]; 100 µM): 31.7%
growth ([2]; 10 µM): 77.5%
growth ([2]; 100 µM): 38.3%
growth [3]: 19.4% [100 µM]
growth ([4]; 10 µM): 88%
growth ([4]; 100 µM): 26.8%
growth ([5]; 10 µM): 84.4%
growth ([5]; 100 µM): 24.6%
growth ([6]; 10 µM): 89.5%
growth ([6]; 100 µM): -14.7% (active)
growth ([7]; 10 µM): 76.1%
growth ([7]; 100 µM): -8.78% (active)
growth ([8]; 10 µM): 80.3%
growth ([8]; 100 µM): 41.8%
growth ([9]; 10 µM): 91.9%
growth ([9]; 100 µM): 20.7%
growth ([10]; 10 µM): 78.6%
growth ([10]; 100 µM): -65.6% (active)

CC1(C)C(N)=Nc2cc(OCCCN3Cc4ccc(OCCc5cn(CC(=O)N6CCC(CCN7CCCC7)CC6)nn5)cc4C3)c(OCC3CC3)cc21
growth ([1]; 10 µM unless noted): 98.2%
growth ([2]; 10 µM unless noted): 108%
growth [3]: 102%
growth ([4]; 10 µM unless noted): 95.4%
growth ([5]; 10 µM unless noted): 105%
growth ([6]; 10 µM unless noted): 81.3%
growth ([7]; 10 µM unless noted): 101%
growth ([8]; 10 µM unless noted): 100%
growth ([9]; 10 µM unless noted): 99.6%
growth ([10]; 10 µM unless noted): 108%

CC(=O)N1N=C(c2ccc(Nc3nc(Nc4ccc(F)cc4)nc(Nc4ccc(F)cc4)n3)cc2)CC1c1ccccc1 (stereo not drawn)
growth ([1]; 10 µM unless noted): 90%
growth ([2]; 10 µM unless noted): 102%
growth [3]: 92.5%
growth ([4]; 10 µM unless noted): 85.9%
growth ([5]; 10 µM unless noted): 92.3%
growth ([6]; 10 µM unless noted): 58.3%
growth ([7]; 10 µM unless noted): 89.4%
growth ([8]; 10 µM unless noted): 86.4%
growth ([9]; 10 µM unless noted): 78.5%
growth ([10]; 10 µM unless noted): 68.5%

N#C/C(=N\Nc1ccc(Cl)cc1)C(=O)Nc1cc(-c2ccccc2)nn1-c1ccccc1
growth ([1]; 10 µM unless noted): 1.09% (active)
growth ([2]; 10 µM unless noted): 51.5%
growth [3]: 11.9%
growth ([4]; 10 µM unless noted): 61.4%
growth ([5]; 10 µM unless noted): 8.34% (active)
growth ([6]; 10 µM unless noted): -23.4% (active)
growth ([7]; 10 µM unless noted): 7.38% (active)
growth ([8]; 10 µM unless noted): 33.8%
growth ([9]; 10 µM unless noted): 45.2%
growth ([10]; 10 µM unless noted): 65.4%

Nn1c(-c2ccc(Cl)cc2)nc2c(-c3ccc(Cl)cc3)nc3ccc(Cl)cc3c2c1=O
growth ([1]; 10 µM unless noted): 56.3%
growth ([2]; 10 µM unless noted): 1.77% (active)
growth [3]: 35.3%
growth ([4]; 10 µM unless noted): -78.2% (active)
growth ([5]; 10 µM unless noted): -63.2% (active)
growth ([6]; 10 µM unless noted): 27.4%
growth ([7]; 10 µM unless noted): 48.9%
growth ([8]; 10 µM unless noted): -61.2% (active)
growth ([9]; 10 µM unless noted): -65.3% (active)
growth ([10]; 10 µM unless noted): 22.3%

CCCn1nc(C(=O)N2CCCCC2)c2c1CCC(N1CCC(c3ccncc3)CC1)C2 (stereo not drawn)
growth ([1]; 10 µM unless noted): 105%
growth ([2]; 10 µM unless noted): 116%
growth [3]: 108%
growth ([4]; 10 µM unless noted): 113%
growth ([5]; 10 µM unless noted): 110%
growth ([6]; 10 µM unless noted): 111%
growth ([7]; 10 µM unless noted): 90.5%
growth ([8]; 10 µM unless noted): 102%
growth ([9]; 10 µM unless noted): 101%
growth ([10]; 10 µM unless noted): 115%

C/C(=C(\c1ccc(OCCN2CCOCC2)cc1)c1ccc(OC(=O)C2CCCCC2)cc1)c1ccc(Cl)cc1
growth ([1]; 10 µM unless noted): 88.9%
growth ([2]; 10 µM unless noted): 103%
growth [3]: 91.9%
growth ([4]; 10 µM unless noted): 99.4%
growth ([5]; 10 µM unless noted): 97.5%
growth ([6]; 10 µM unless noted): 71%
growth ([7]; 10 µM unless noted): 62.8%
growth ([8]; 10 µM unless noted): 92.9%
growth ([9]; 10 µM unless noted): 80.6%
growth ([10]; 10 µM unless noted): 103%

CC(=O)/C=C/c1ccc(OCc2ccc(Cl)cc2)cc1
growth ([1]; 10 µM): 90.9%
growth ([1]; 100 µM): 37.1%
growth ([2]; 10 µM): 100%
growth ([2]; 100 µM): 49.6%
growth [3]: 52.5% [100 µM]
growth ([4]; 10 µM): 110%
growth ([4]; 100 µM): 44.9%
growth ([5]; 10 µM): 101%
growth ([5]; 100 µM): 26.1%
growth ([6]; 10 µM): 91.8%
growth ([6]; 100 µM): 11%
growth ([7]; 10 µM): 90.4%
growth ([7]; 100 µM): -3.06% (active)
growth ([8]; 10 µM): 75.9%
growth ([8]; 100 µM): 34.1%
growth ([9]; 10 µM): 88.1%
growth ([9]; 100 µM): 51.2%
growth ([10]; 10 µM): 122%
growth ([10]; 100 µM): -21.9% (active)

CC(=O)c1nn(-c2ccccc2)/c(=N/N=Cc2cn(-c3ccccc3)nc2-c2cc3ccccc3oc2=O)s1
growth ([1]; 10 µM unless noted): 109%
growth ([2]; 10 µM unless noted): 105%
growth [3]: 93.2%
growth ([4]; 10 µM unless noted): 101%
growth ([5]; 10 µM unless noted): 117%
growth ([6]; 10 µM unless noted): 94.7%
growth ([7]; 10 µM unless noted): 95.6%
growth ([8]; 10 µM unless noted): 102%
growth ([9]; 10 µM unless noted): 105%
growth ([10]; 10 µM unless noted): 117%

O=c1ccc2nc(-c3ccccn3)nn(-c3ccccc3)c-2c1
growth ([1]; 10 µM unless noted): 89.5%
growth ([2]; 10 µM unless noted): 90.1%
growth [3]: 102%
growth ([4]; 10 µM unless noted): 93.4%
growth ([5]; 10 µM unless noted): 109%
growth ([6]; 10 µM unless noted): 36.8%
growth ([7]; 10 µM unless noted): -45% (active)
growth ([8]; 10 µM unless noted): 101%
growth ([9]; 10 µM unless noted): 53.6%
growth ([10]; 10 µM unless noted): -59.4% (active)

COc1cc(N=Nc2ccc(O)c3ncccc23)c2ncccc2c1
growth ([1]; 10 µM unless noted): 50.2%
growth ([2]; 10 µM unless noted): 64.6%
growth [3]: 55.9%
growth ([4]; 10 µM unless noted): 42.7%
growth ([5]; 10 µM unless noted): 17.4%
growth ([6]; 10 µM unless noted): 32.4%
growth ([7]; 10 µM unless noted): 15.9%
growth ([8]; 10 µM unless noted): 8.08% (active)
growth ([9]; 10 µM unless noted): 24.3%
growth ([10]; 10 µM unless noted): 52.4%

Cc1n(Cc2ccc3ccccc3c2)c(Cl)c(Cl)[n+]1Cc1ccc2ccccc2c1
growth ([1]; 10 µM unless noted): 25.6%
growth ([2]; 10 µM unless noted): 47.1%
growth [3]: 76.2%
growth ([4]; 10 µM unless noted): 59.6%
growth ([5]; 10 µM unless noted): 33.5%
growth ([6]; 10 µM unless noted): -11.3% (active)
growth ([7]; 10 µM unless noted): 16.9%
growth ([8]; 10 µM unless noted): 81.4%
growth ([9]; 10 µM unless noted): 50.2%
growth ([10]; 10 µM unless noted): -46.6% (active)
